Inhibition data for 61 molecules are collected here from PubChem BioAssay AID624330 (Southern Research Specialized Biocontainment Screening …, 2012).

Among all 340,000 compounds or so, about 2,100 (0.62%) were called active.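 The calls were made as follows: active = first-screen hits whose inhibition reached a set limit at any dose in the follow-up dose series; inconclusive = inhibition above the set first-screen limit but never retested; inactive = the rest.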 Not all results are given here. Potency and affinity values are given separately.

Rac GTPase-activating protein 1 (Homo sapiens), sequence (Q9H0H5 whole entry, looked up): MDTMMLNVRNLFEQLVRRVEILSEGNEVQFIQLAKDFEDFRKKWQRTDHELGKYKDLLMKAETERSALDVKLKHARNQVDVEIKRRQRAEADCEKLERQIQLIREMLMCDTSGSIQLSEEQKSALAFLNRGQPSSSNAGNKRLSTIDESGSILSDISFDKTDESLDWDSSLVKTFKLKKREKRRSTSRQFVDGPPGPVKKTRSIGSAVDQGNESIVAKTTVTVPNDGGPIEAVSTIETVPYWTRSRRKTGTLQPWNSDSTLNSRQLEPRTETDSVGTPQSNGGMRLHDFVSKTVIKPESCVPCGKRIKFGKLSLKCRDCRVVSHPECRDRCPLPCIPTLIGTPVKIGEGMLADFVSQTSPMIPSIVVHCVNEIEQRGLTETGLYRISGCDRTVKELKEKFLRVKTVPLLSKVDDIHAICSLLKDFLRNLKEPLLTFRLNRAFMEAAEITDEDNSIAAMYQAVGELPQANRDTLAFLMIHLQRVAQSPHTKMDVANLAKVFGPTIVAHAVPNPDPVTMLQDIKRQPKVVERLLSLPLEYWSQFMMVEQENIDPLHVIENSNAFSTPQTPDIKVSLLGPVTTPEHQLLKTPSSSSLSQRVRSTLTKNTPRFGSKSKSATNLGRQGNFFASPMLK

The test addresses Rac GTPase-activating protein 1 (Homo sapiens) (UniProt Q9H0H5). As to the kind of experiment: MgcRacGAP GTPase-activating activity inhibitors, confirmation, biochemical, ADP Hunter fluorescence, primary and confirmatory (AID 624330).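 Also: fluorescence reports GDP produced by GAP-driven GTP hydrolysis.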 To be noted: MgcRacGAP-stimulated Rac1 GTP hydrolysis, at 30 µM, stronger effect = higher value, GST-tagged Rac1 F28L mutant substrate.
For `COc1ccc(C(=O)Nc2c(C(C)(C)C)nn(C)c2C(C)(C)C)cc1`, the inhibition (as a rule, the drop in the measured response relative to a control, in per cent) is 10.2% (inactive).

In the case of `CCOC(=O)C1CCN(S(=O)(=O)c2ccc(Cl)cc2)CC1`, the inhibition is 4.24% (inactive).

In the case of `Cc1sc2nc(CSc3ccccc3)nc(N3CCN(C)CC3)c2c1C`, the inhibition was 7.15% (inactive).

In the case of `CCOC(=O)c1sc2nc(CSc3ccccc3)nc(N3CCC(C(N)=O)CC3)c2c1C`, the inhibition was -5.99% (inactive).

Regarding `CC/C(=N\O)c1ccc(OC)c(OC)c1`, the inhibition is 8.04% (inactive).

As for `COc1cc(C(=O)C(=O)c2ccc(O)c(OC)c2)ccc1O`, the inhibition was 13.4% (inactive).

`COc1cc(C(=O)OCCN2CCCCC2)ccc1O`: the inhibition was 21.2% (inactive).

Consider `C=CCOc1ccc(/C(CC)=N/O)cc1OC`, for which the inhibition is 3.46% (inactive).

Consider `COc1ccc(C(=O)Nc2ccc(Oc3nc(C)nc4sc(-c5ccccc5)cc34)cc2)cc1OC`, for which the inhibition is 2.99% (inactive).

Consider `CC(C)(C)NC(=O)C(c1ccc(O)cc1)N(C(=O)CCC(=O)Nc1nccs1)c1cccc(F)c1` (stereo unspecified), for which the inhibition was 8.98% (inactive).

For the molecule `COc1cc(/C=N/n2c(C)nnc2C)cc(OC)c1OC`, the inhibition was 3.62% (inactive).

Consider `COc1ccc(/C=N/n2c(-c3cc(C)[nH]n3)n[nH]c2=S)cc1`, for which the inhibition is 21.4% (inactive).

For `COc1cc(/C=N/n2c(-c3ccccc3)n[nH]c2=S)cc(OC)c1OC`, the inhibition is 14.2% (inactive).

Turning to `COc1cc(/C=N/N2CCCCC2)cc(OC)c1O`, the inhibition is 17.9% (inactive).

As to `O=C(COc1ccc(Cl)cc1)Nc1ccc(C(=O)NCc2cccnc2)cc1`, the inhibition is 9.05% (inactive).

On to `COc1ccc(NC(=O)c2cccc3ccccc23)cc1OC`, for which the inhibition is -23.3% (inactive).

As for `O=C(O)CCS(=O)(=O)c1ccccc1Cl`, the inhibition is -0.02% (inactive).

For the molecule `COc1cccc(N(CC(=O)N2CCN(C)CC2)S(=O)(=O)c2ccc(C)cc2)c1`, the inhibition was -2.09% (inactive).

Take `Cc1ccc(S(=O)(=O)N2CCN(c3ccc(C(=O)N4CCOCC4)cc3[N+](=O)[O-])CC2)cc1`: the inhibition is 3.02% (inactive).

With `CC(=O)Nc1nonc1NC(=O)CSc1ncn[nH]1`, the inhibition was 1.36% (inactive).

For `CCOC(=O)C1C(=O)N(C(=O)c2ccc(OC)cc2)CC1c1ccccc1` (stereo unspecified), the inhibition was 3.29% (inactive).

On to `O=C(C[C@@H]1C/C=C\C[C@H](NC(=O)OCC2c3ccccc3-c3ccccc32)C(=O)OC[C@H]2CCCN2C1=O)NCCO`, for which the inhibition was 5.33% (inactive).

For the molecule `O=C(N/N=C\c1cccnc1)c1ccc(Cl)cc1Cl`, the inhibition is 8.54% (inactive).

On to `COc1ccc(/C=C(/C(=O)c2ccc(Cl)cc2Cl)n2cncn2)cc1`, for which the inhibition is 11.7% (inactive).

With `CN(C)c1ccc(/C=C(/C(=O)c2ccc(Cl)cc2Cl)n2cncn2)cc1`, the inhibition is 3.83% (inactive).

As for `CC(C)/C=C(/C(=O)c1ccc(Cl)cc1Cl)n1cncn1`, the inhibition is 7.69% (inactive).

For the molecule `CCN(CC(=O)NCc1cccs1)C(=O)c1cccc(S(=O)(=O)N2CC(C)OC(C)C2)c1` (stereo unspecified), the inhibition was -2.83% (inactive).

On to `O=C(Cn1ncc2c1-c1ccccc1OC2)N1CCc2ccccc21`, for which the inhibition is 2.35% (inactive).

In the case of `CCCCOc1ccc(C(=O)N/C(=C/C=C/c2ccccc2)C(=O)NCCCO)cc1`, the inhibition was 12.1% (inactive).

Regarding `COC(=O)/C(C#N)=C1/C=Cc2ccccc2N1`, the inhibition is -5.37% (inactive).

For the molecule `O=S1c2ccccc2Nc2ccccc21`, the inhibition was 18.2% (inactive).

For `O=C(Cn1cc(C(=O)C(F)(F)F)c2ccccc21)Nc1ccccc1F`, the inhibition is 13.4% (inactive).

`O=C(O)C1(C(=O)O)CCCC1`: the inhibition is 1.88% (inactive).

Consider `NC[C@H]1O[C@H](O[C@H]2[C@H](O)[C@@H](O[C@H]3O[C@H](CO)[C@@H](O)[C@H](N)[C@H]3O)[C@H](N)C[C@@H]2N)[C@H](N)C[C@@H]1O`, for which the inhibition was 6.29% (inactive).

As to `O=C(CCCCO)CCCCCCCC[C@H]1N[C@H](CO)[C@H](O)[C@@H]1O[C@@H]1O[C@H](CO)[C@@H](O)[C@H](O)[C@H]1O`, the inhibition was 6.38% (inactive).

Regarding `Cc1ccc(S(=O)(=O)N2CCN(C(=O)c3ccc(N4CCCCC4)c([N+](=O)[O-])c3)CC2)cc1`, the inhibition is 6.99% (inactive).

Regarding `COCCCC1CCN(C(=O)C2CCC(=O)N(Cc3cccc(F)c3)C2)CC1` (stereo unspecified), the inhibition is 7.1% (inactive).

Regarding `O=S(=O)(/C(=C/c1ccc(C(F)(F)F)cc1)c1nc2ccccc2[nH]1)c1ccccc1`, the inhibition was 4.87% (inactive).

On to `Cc1cccc2c(N)c3c(nc12)CCCC3` (tested in a mixture with another compound), for which the inhibition is 16.8% (inactive).

For `CN1CCc2c1nc1ccccc1c2N` (tested in a mixture with another compound), the inhibition is 13.1% (inactive).

For the molecule `COc1ccc(CNC(=O)Cn2cc3c(n2)CCCCC3)cc1`, the inhibition is 7.34% (inactive).

With `O=C1OC(c2ccccc2)=C/C1=C/N1CCCCC1`, the inhibition is 30.7% (inactive).

For `O=C1OC(c2ccccc2)=N/C1=C\N1CCCCC1`, the inhibition was -1.27% (inactive).

For the molecule `CCN(C(=O)c1c(C)noc1C)c1c(N)n(Cc2ccccc2)c(=O)[nH]c1=O`, the inhibition is 5.68% (inactive).

Consider `CCn1c(=O)c(C(=O)NCc2ccc(F)cc2)c(O)c2ccccc21`, for which the inhibition is 10.4% (inactive).

`CSc1ccc(C#N)cc1NC(=O)c1ccc(Cl)cc1Cl`: the inhibition is 7.34% (inactive).

`NC1=NC(=O)/C(=C/c2cccs2)S1`: the inhibition was 4.92% (inactive).

As for `NC1=NC(=O)/C(=C\c2cccs2)S1`, the inhibition is -1.57% (inactive).

For `CCCn1c(N)c(C(=O)CSc2nnc(-c3cccs3)n2C2CC2)c(=O)[nH]c1=O`, the inhibition was 1.21% (inactive).

As for `O=C(CCN1CCN(c2ccccc2)CC1)NNC(=O)c1ccccc1`, the inhibition is 10.2% (inactive).

Regarding `Cc1ccc(NS(=O)(=O)c2cc(N)ccc2Cl)c(C)c1`, the inhibition was 11.7% (inactive).

`CNS(=O)(=O)c1cc(N)ccc1C`: the inhibition was 5.24% (inactive).

For `Cc1cc(C)cc(NC(=S)N2CCCC2)c1`, the inhibition is 4.82% (inactive).

In the case of `C/C(=N/Nc1ccnc2cc(Cl)ccc12)c1ccc(O)cc1`, the inhibition is 18.6% (inactive).

On to `CCOc1ccc(Nc2ccnc3cc(Cl)ccc23)cc1`, for which the inhibition was 6.93% (inactive).

As to `COc1ccc(N2CCN(c3ccnc4cc(Cl)ccc34)CC2)cc1`, the inhibition was 13.2% (inactive).

With `C/C(=N/Nc1ccnc2cc(Cl)ccc12)c1ccc(N)cc1`, the inhibition is 18.6% (inactive).

Regarding `Clc1ccc2c(N/N=C/c3ccc(Br)cc3)ccnc2c1`, the inhibition is 7.12% (inactive).

`Clc1ccc(NNc2ccnc3cc(Cl)ccc23)cc1`: the inhibition was 6.46% (inactive).

For `Oc1ccc(/C=N/Nc2ccnc3cc(Cl)ccc23)c(O)c1O`, the inhibition is 15.3% (inactive).

In the case of `CC(=O)c1ccc(N2CCN(c3ccnc4cc(Cl)ccc34)CC2)cc1`, the inhibition was 1.01% (inactive).
